Assay outcomes from PubChem BioAssay.
HTT aggregate: reduces HttQ103-GFP aggregates in PC12 cells | actives 1.1% (n = 220,000) | PC12 HttQ103-GFP aggregates, Acumen cytometry, 40 h | AID 1688 | Potency, µM (top dose mostly 46.1 µM), for the others: top-dose activity change, negative = inhibition, most hits filed as inhibitors; also: % is scaled to controls: 0 for no effect and ±100 for the full control effect; nearly all actives have a fitted effect of over 60% in size
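PC12 cells stably carrying ecdysone-inducible HTT exon 1 Q103–GFP were induced with tebufenozide (100 nM final) and treated with library compounds in titration. GFP aggregates in lysates were counted by laser scanning cytometry.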
HTT ATP protect: Huntington cell model cytoprotection by ATP luminescence | PC12 HTT-Q103 induced, cytoprotection, ATP luminescence, 40 h | Potency, µM (highest dose often 56.4 µM), inactives show cytoprotection (ATP increase), most hits filed as activators | actives 0.14% (n = 230,000) | AID 1471; also: % of control where 0% means no effect; nearly all actives have a fitted effect of over 45% in size
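Cells were plated at 1500 per well in phenol red-free DMEM with 5% equine and 5% calf serum. Tebufenozide (100 nM final) and compounds were added, then ATPlite reagent, and luminescence was read.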
Epigenetic reg: derepresses silenced GFP reporter in murine cells. murine LDR cells, GFP reporter derepression, 30 h. Potency, µM (series often up to 53.9 µM), inactives show at the highest dose GFP activation, hits mostly activators. actives 0.2% (n = 280,000); also: % of control where 0% means no effect; nearly all actives have a fitted effect of over 60% in size
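GFP-positive cell count by laser-scanning cytometry (objects 20–120 um) after 30 h, 37 C compound exposure of murine LDR cells; reporter is CMV-GFP integrated at a silenced locus, inducible by HDAC or DNMT inhibitors.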
PINK1 expr mod: PINK1 expression modulation; PINK1 immunofluorescence, high-content cytometry, 24 h; Potency, µM (series often up to 76.6 µM), without a hit: top-dose activation (PINK1 increase), most hits filed as activators; actives 0.2% (n = 410,000); active = well fitted activation curve with a large enough effect; inconclusive = small, poorly fitted or top-dose-only effect; cell line not stated here; also: % of control where 0% means no effect; nearly all actives have a fitted effect of over 65% in size
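Measures PINK1 amount and localization on or inside mitochondria by immunofluorescence. Stable cells get compounds at 5 concentrations for 24 hours before fixation and staining; CCCP controls included.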
Active calls of the source: *; ? = inconclusive; . = not tested or not shown; [ ] = dose if it differs, or a comment. This excerpt belongs to a sample that is enriched for hits. Unless noted, calls follow the shape of the dose curve; as a rule, active = well fitted curve in the direction sought with a large enough effect; inconclusive = small, poorly fitted or top-dose-only effect, or another doubt; inactive = no such curve, though single readings can be large; an effect the other way counts as inactive or inconclusive. Potency is read from the fitted curve at half-maximal effect.

SMILES	HTT aggregate	HTT ATP protect	Epigenetic reg	PINK1 expr mod
COc1ccccc1N(C)S(=O)(=O)c1ccc(C(=O)OCC(=O)N(C)c2ccccc2)cc1	0%	19%	0%	3%
O=C(Oc1c(Cl)cc(Cl)c2cccnc12)c1cccs1	10µM*	-61%[10 µM]	?	-1%
O=S(Cc1ccc(Br)cc1)Cc1nnc(SCc2c(Cl)cccc2Cl)n1-c1ccccc1 (centres undefined)	22µM*	?	0%	13%
CC(=O)c1ccc(OC(=O)c2ccc(Br)o2)cc1	-8%	1%	1%	-2%
CN(C)c1nc(=NCc2ccco2)ss1	0.89µM*	-92%[10 µM]	?	0%
O=C1NC(=S)S/C1=C/c1ccc(N2CCOCC2)o1	-31%	.	-2%	21%
CCOC(=O)c1sc(NC(=O)c2cc(-c3ccccc3)nc3ccccc23)c(C#N)c1C	7.1µM*	-91%	4%	?
O=[N+]([O-])c1ccccc1CN1CCN(Cc2c[nH]c3ccccc23)CC1	8.9µM*	-109%	-1%	2%
Cc1cc(C)c(S(=O)(=O)NCCn2ccc3ccccc32)c(C)c1	-7%	?	0%	1%
O=C(N/N=C/c1sc2ccccc2c1O)c1ccccc1	3.2µM*	-79%[10 µM]	0%	1%
O=C(Nc1ccc(N2CCN(C(=O)c3ccccc3)CC2)c(Cl)c1)c1ccc(Br)o1	11µM*	-69%	-1%	-16%[38.3 µM]
O=[N+]([O-])c1c(Nc2ccccc2)ccc2nonc12	8%	19%[10 µM]	-4%	-3%
CC(C)COCc1ccc(O)c2ncccc12	10µM*	-153%	?	14%
COc1ccc2ncn(-c3ccccc3)c2c1	10µM*	23%[10 µM]	-1%	-4%
CC1=Nc2ccccc2NC(=O)C1Sc1nnc(C)s1 (centres undefined)	-29%	19%[10 µM]	-1%	-1%
O=C(Nc1cccc(Cl)c1)C1C2C=CC3(O2)C1C(=O)N(CCN1CCCCC1)C3C(=O)NC1CCCCC1 (centres undefined)	.	.	.	3%
CCc1c(C)nc2ncnn2c1N1CCC(C(=O)Nc2ccccc2)CC1	-32%	-8%	0%	13µM*
COc1ccccc1N1CCN(C(c2cccs2)C(C)NC(=O)c2cccnc2)CC1 (centres undefined)	?	5.6µM*	4%	4%
CC1CCCC(C)N1C(=O)c1cccc2c1-c1ccccc1/C2=N/O (centres undefined)	7.9µM*	6%[1.9 µM]	-1%	1%
CCNc1ccc(-c2nc(-c3ccncc3)no2)cc1[N+](=O)[O-]	.	.	0%	14µM*
COc1cccc(CN(C(=O)Cc2c[nH]c3ccccc23)C(C(=O)NC2CCCCC2)c2ccc(C)o2)c1 (centres undefined)	13µM*	2%[10 µM]	-1%	0%
CCCCN(CCCC)S(=O)(=O)c1ccc(C(=O)Nc2nnc(COC)o2)cc1	11µM*	-81%	0%	2%
O=C(O)c1ccccc1-c1oc2cc(O)ccc2c(=O)c1Oc1ccccc1	.	-54%	0%	.
Cc1ccc2nc3sc(C(=O)NCc4ccco4)c(N)c3cc2c1	-31%	-19%[10 µM]	16µM*	?
O=C(Nc1cccs1)Nc1c(F)c(F)c(F)c(F)c1F	?	21%[10 µM]	-1%	2%
SMILES	HTT aggregate	HTT ATP protect	Epigenetic reg	PINK1 expr mod
Cc1ccc(-n2c(-c3ccccc3)c[n+]3c2CCc2ccccc2-3)c(C)c1	3.2µM*	-75%	-2%	?
CC(=O)Nc1ccc(S(=O)(=O)N2CCCc3ccccc32)cc1	-31%	-42%	2%	3.2µM*
N#Cc1cc(C(=O)c2cc(Cl)ccc2O)cn(-c2ccccc2)c1=O	-23%	-19%[10 µM]	-1%	4%
Oc1ccccc1Cn1c(-c2ccccc2O)nc2ccccc21	25µM*	-7%	1%	8%
CC(=O)Nc1ccc(NC(=O)c2ccc(N(C)S(=O)(=O)c3ccc(C)cc3)cc2)cc1	.	.	.	10%
COC(C(=O)C(O)C(C)O)C1Cc2cc3cc(OC4CC(OC5CC(O)C(O)C(C)O5)C(O)C(C)O4)c(C)c(O)c3c(O)c2C(=O)C1OC1CC(OC2CC(OC3CC(O)C(OC)C(C)O3)C(O)C(C)O2)C(O)C(C)O1 (centres undefined)	.	.	.	1%
O=Cc1c(F)cccc1N1CCCC1	16%	23%[10 µM]	0%	-1%
FC(F)(F)c1nc(N2CCCC2)ncc1-c1nnnn1-c1ccc(Cl)cc1	?	3.5µM*	1%	5%
Cc1cc(Sc2ncnc(N)c2[N+](=O)[O-])ncn1	4.5µM*	7%[10 µM]	0%	5%
Cc1c(C(=O)N(C)Cc2ccccc2)oc2ccc(S(=O)(=O)N3CCCC3)cc12	11µM*	-77%	-2%	-2%
CCOc1ccccc1C1CC(=O)NC2=C1C(=O)CC(C)(C)C2 (centres undefined)	35µM*	-29%	2%	0%
OCc1ccc(O)c2ncccc12	10µM*	-62%	?	?
O=C(c1ccccc1)c1c2c(cc3sc4ccccc4[n+]13)-c1cccc3cccc-2c13	7.9µM*	.	11µM*	?
Cc1cc(NCCCN(C)C)n2c(nc3ccccc32)c1C#N	.	.	.	2%
CCCCCc1ccc(OCCCC[n+]2ccccc2)c(CCCCC)c1	11µM*	-91%	9%	4%
COc1ccccc1-c1nnc(Sc2nc([N+](=O)[O-])nn2C)o1	.	18µM*	0%	-5%[38.3 µM]
COc1cc(C(=O)Nc2ccc(-n3cnnn3)c(C)c2)cc(OC)c1OC	5%	-1%	-1%	?
O=C(O)COc1ccc(/C=N/NC(=O)COc2nsnc2N2CCOCC2)cc1	10%[9.22 µM]	8%[10 µM]	1%	0%
O=C(CCCn1c(=O)c2ccccc2n(Cc2cccc(F)c2)c1=O)NCc1ccccc1Cl	.	.	0%	0%
O=c1cc(C(F)(F)F)[nH]c2c(C(F)(F)F)cccc12	20µM*	.	12%	?
CC(=O)c1c(C)[nH]c(C(=O)COc2cc(C)cc(C)c2)c1C	-17%	8%	0%	15%[38.3 µM]
O=C(Nc1cccc(Cl)c1Cl)c1snnc1-c1ccccc1	0%	-15%	-1%	3%
C[n+]1c(-c2ccccc2)cc2c(=Cc3ccc([N+](=O)[O-])cc3)c3ccccc3n21	.	.	.	4.5µM*
CC(OC(=O)c1ccccc1Br)C(=O)Nc1nc(-c2cccc([N+](=O)[O-])c2)cs1 (centres undefined)	8%	-2%[10 µM]	0%	4%
CC(C)Cn1c(/C=N/Nc2nc3ccccc3[nH]2)nc2ccccc21	6.3µM*	-40%[10 µM]	?	2%
SMILES	HTT aggregate	HTT ATP protect	Epigenetic reg	PINK1 expr mod
Cn1cc(CN(CCCN2CCOCC2)C(=S)Nc2cccc(Cl)c2)c2ccccc21	?	-51%[10 µM]	-1%	-1%
COc1ccc(Cl)cc1NC(=O)N1CCN(CCc2ccccc2)CC1	19%	-3%[1.9 µM]	-1%	3%[38.3 µM]
Cc1ccccc1NC(=S)NCCc1ccccc1	11%	-36%[0.074 µM]	4%	3%
O=C(NNC(=S)NC1CCCCC1)c1sc2ccccc2c1Cl	5%	-1%[10 µM]	2%	?
O=C(CSc1nc2ccsc2c(=O)n1Cc1ccccc1)NCC1CCCO1 (centres undefined)	-14%	-24%	1%	3%
COc1ccccc1OS(=O)(=O)c1ccc(NC(C)=O)cc1	?	-27%	0%	0%
COc1cccc(COc2cc3ccccc3nc2C)c1	1.8µM*	-29%	0%	-1%
CN(c1ncnc(N)c1[N+](=O)[O-])C1CCS(=O)(=O)C1 (centres undefined)	4.5µM*	-12%	-2%	-2%
